SW480 rereplic: inducers of DNA re-replication in SW480 colon cancer cells; SW480 DNA re-replication, Hoechst DNA content imaging, 48 h; Potency, µM (titrated, usually from 46.1 µM), without a hit: top-dose re-replication activation, usual class: activators; 340,000 tested, 1.8% active; further: % of control where 0% means no effect; nearly all actives have a fitted effect of over 55% in size
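DNA re-replication was detected as more nuclei of elevated Hoechst intensity after 48 hr exposure to compound (23 nL pinned per well of 250 cells).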
HT1080 IDH1KD tx: toxicity to HT-1080 IDH1 knockdown cells (counter line); HT-1080 IDH1 knockdown viability, ATP luminescence, 48 h; Potency, µM (series often up to 46.1 µM), inactives show at the top dose activity, negative = toxicity, hits mostly cytotoxic; 360,000 tested, 2% active;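 further: 0% = DMSO wells and -100% = cell-free medium wells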
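HT-1080-IDH1KD cells (IDH1 knocked down), 750/well in RPMI with 5% FBS, treated with compound 48 h at 37 degrees C. Viability by CellTiter-Glo luminescence, normalised to DMSO and no-cell wells; concentration-response curves classed.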
MCF10A rerep: DNA re-replication induction in MCF 10a cells; MCF 10A DNA re-replication, Hoechst nuclear intensity, 48 h; Potency, µM (top dose mostly 46.1 µM), for the others: at the highest dose activity, positive = re-replication, most hits filed as activators; 350,000 tested, 2.9% active; AID 624296; further: % of control where 0% means no effect; nearly all actives have a fitted effect of over 50% in size
KB-V1 MDR tox: KB-V1 MDR subline cytotoxicity; Potency, µM (series often up to 46.1 µM), hits mostly cytotoxic; KB-V1 MDR cells viability, CellTiter-Glo, 72 h; AID 1347076; 400,000 tested, 3.4% active; further: on the % scale 0 is the no-effect control and ±100 the full control effect; nearly all actives have a fitted effect of over 60% in size
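Cytotoxicity toward P-gp-expressing KB-V1 cells was determined as loss of CellTiter-Glo luminescence after 72 h at 37 degrees C. Compounds were tested in quantitative HTS format across a concentration range, with curves fitted to normalized data.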
KB-3-1 cytotox: KB-3-1 parental cell cytotoxicity; KB-3-1 viability, CellTiter-Glo ATP luminescence, 72 h; Potency, µM (doses to about 46.1 µM), hits mostly cytotoxic; 400,000 tested, 1.4% active; AID 1347075; further: on the % scale 0 is the no-effect control and ±100 the full control effect; nearly all actives have a fitted effect of over 60% in size
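Parental KB-3-1 viability, qHTS format: 72 h compound exposure, 37 °C; CellTiter-Glo; media-only wells and DMSO plates as controls; concentration-effect fits on corrected data.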
HT1080-NT tox: kills 2HG-producing HT-1080-NT fibrosarcoma cells; Potency, µM (series often up to 46.1 µM), for the others: top-dose activity, negative = less viability, hits mostly cytotoxic; HT-1080-NT fibrosarcoma viability, CellTiter-Glo ATP luminescence, 48 h; 360,000 tested, 1.6% active;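 further: NT is the 2HG producing partner of a matched IDH1 knockdown line; 0% = DMSO-treated cells and -100% = media-only wells without cells; nearly all actives have a fitted effect of over 55% in size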
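A 48-hour cytotoxicity screen used HT-1080-NT cells plated 2 hours before compound delivery. ATP-based CellTiter-Glo luminescence measured viability, normalized to DMSO and no-cell controls.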
* = called active by the depositor; i = inactive; ? = inconclusive; · = not tested or not shown; [ ] = dose if it differs, or a comment. Sampled rows, rich in hits. Any-hit rate of the full collection: about 7.9%. The call rests on the fitted dose curve; in most records, active means well fitted curve in the direction sought with a large enough effect; inconclusive means small, poorly fitted or top-dose-only effect, or another doubt; inactive means no such curve, though single readings can be large; an effect the other way counts as inactive or inconclusive. Potency means the concentration at half of the fitted maximal effect.

SMILES	SW480 rereplic	HT1080 IDH1KD tx	MCF10A rerep	KB-V1 MDR tox	KB-3-1 cytotox	HT1080-NT tox
CCOC(=O)c1cnc(-n2nc(C)cc2C)nc1Oc1ccc(C#N)cc1	-7%	5%	-2%	i	i	13%
CCC(C(=O)OCc1cc(=O)n2nc(C)sc2n1)c1ccccc1 (centres undefined)	·	·	·	i	i	·
CCCCNC1=CC(=O)C(=O)c2ccccc21	-40%	23µM*	7%	i	i	-5%
O=C(NCC1CC1)C1Cc2c(-c3ccc(Cl)cc3)ccnc2O1 (centres undefined)	·	-20%	·	?	i	-17%
O=C(NCc1cccs1)C1Cc2c(-c3ccc(Cl)cc3)ccnc2O1 (centres undefined)	·	2.1µM*	·	?	2.1µM*	?
Cc1ccc(S(=O)(=O)N2[C@@H](CO)CO[C@H]2CC(=O)c2ccccc2)cc1	·	3%	·	i	i	-1%
CCN(CC)C(=O)N1CCn2c(nc3ccccc32)C1	-6%	-6%	-3%	i	i	0%
Cc1cc(C)nc(-n2nc(C)c3c2N(Cc2ccccc2)C(=O)CC3c2ccc(Cl)cc2)n1 (centres undefined)	·	·	·	i	i	·
CCn1cc(/C=C(\NC(=O)c2cc(OC)c(OC)c(OC)c2)C(=O)N2CCOCC2)c2ccccc21	·	-17%	·	i	i	0%
Cc1ccc(-c2noc(CCC(=O)NCCCN3CCN(c4ccc(F)cc4)CC3)n2)cc1	?	-12%[9.24 µM]	7%	13µM*	?	23µM*
COc1ccc([N+](=O)[O-])cc1COc1cc(C)cc2oc(=O)cc(-c3ccccc3)c12	?	?	12µM*	6.5µM*	21µM*	?
O=S(=O)(c1ccccc1)N(C1=NCCS1)S(=O)(=O)c1ccccc1	0%	8%	13%	21µM*	i	2%
CCC(C)(C)NC(=O)C(c1ccco1)N(C(=O)c1csnn1)c1cccc(F)c1 (centres undefined)	7%	-2%	18%	16µM*	i	-10%
CCCCCc1cc[n+](CC(=O)c2ccccc2)cc1	·	·	·	i	i	·
N#Cc1cc(O)c(-n2nnc3ccccc32)cc1C#N	-12%	-8%	16%	i	i	2%
O=C(COC(=O)CC(c1ccccc1)c1ccccc1)NCc1ccc(Cl)cc1	?	-2%	?	23µM*	i	-1%
COc1cccc(/C=C2\SC(=S)N(CCC(=O)N3CCCCC3CCO)C2=O)c1 (centres undefined)	18µM*	-22%	23µM*	?	?	-3%
Cc1cs/c(=N\N=C\c2ccccc2)n1Cc1ccco1	-4%	2%	?	16µM*	?	0%
Cc1ccc(N(Cc2cccs2)C(=O)Nc2cccc(Cl)c2)cc1	·	·	·	i	i	·
CCc1c(C)sc(NC(=O)c2cc(-c3ccc(OC)c(OC)c3)on2)c1C#N	2%	9%	5.2µM*	i	i	9%
O=C(CCCO)NNc1c2ccccc2nc2ccccc12	?	1%	-5%	i	i	6%
Cc1ccc2[nH]c(=O)c(CN(Cc3cccs3)C(=S)NCc3ccco3)cc2c1	9%	-17%	13%	18µM*	i	-1%
COc1ccc2c(c1)C1C=CCC1C(c1cc3c(cc1Br)OCO3)N2 (centres undefined)	9.2µM*	10µM*	3.7µM*	i	?	10µM*
Cc1ccc(C(=O)Nc2ccc(Cc3ccncc3)cc2)cc1[N+](=O)[O-]	-3%	-13%	15%	5.8µM*	?	1%
N[C@@H](Cc1ccc(O)cc1)C(=O)NO	·	17%	·	·	·	7%
SMILES	SW480 rereplic	HT1080 IDH1KD tx	MCF10A rerep	KB-V1 MDR tox	KB-3-1 cytotox	HT1080-NT tox
O=C(NCCN1CCOCC1)c1cc(Cl)ccc1Cl	-11%	-1%	-2%	i	i	-14%
COc1ccc(/C=C/c2ccc(=O)n(Cc3ccccc3)n2)cc1	-4%	?	21µM*	?	i	-16%
CCOCCCNC(=O)C1CCN(c2nc3ccc(Cl)cc3[nH]2)CC1	·	·	·	?	i	·
COc1cccc(Cn2c(-c3nonc3N)nc3ccccc32)c1	4.6µM*	2.1µM*	2.6µM*	12µM*	2.9µM*	2.6µM*
COC(=O)c1cc2oc3ccccc3c2n1CC(=O)Nc1cccc(SC)c1	·	·	·	i	i	·
Cc1cc(N2CCC(C(=O)Nc3ccc(Cl)cc3)CC2)n2nc(C)c(-c3ccc(Cl)cc3)c2n1	·	·	·	?	i	·
Cc1ccc(C(=O)c2ccccc2C(=O)OCC(=O)Nc2cccc([N+](=O)[O-])c2)cc1	2%	0%	18%	23µM*	i	1%
O=C(NNc1cc(N2CCOCC2)nc(N2CCOCC2)n1)c1ccc(Cl)c(Cl)c1	107%	2%	-44%	12µM*	i	4%
CCOC(=O)COc1ccc(S(=O)(=O)Nc2cccc(SC)c2)cc1	-1%	?	6%	i	i	10µM*
CCc1nn(CC(=O)NCc2ccccc2Cl)c(=O)c2cc3ccccc3n12	·	·	·	i	i	·
C/C(=N/NC(=O)CNC(=O)COc1cccc(C)c1)c1ccc(Cl)cc1	-9%	9%	-4%	i	i	15%
COc1ccc(NC(=O)c2ccc(CN3CCN(c4ccccc4)CC3)cc2)cc1OC	4%	?	-2%	16µM*	?	?
CC(=O)Nc1ccc(Sc2ccc([N+](=O)[O-])o2)cc1	5.8µM*	5.8µM*	1.8µM*	?	i	4.1µM*
Cc1cccnc1C(NC(=O)C1CCN(Cc2ccc(Oc3ccccc3)cc2)CC1)c1ccccc1 (centres undefined)	·	18µM*	·	?	i	23µM*
CCOc1ccccc1NC(=O)Cn1c(=O)n(Cc2ccco2)c(=O)c2cccnc21	·	·	·	i	i	·

Assay outcomes from PubChem.
